Results filed as inconclusive are left out. Values without a mark were called inactive.
These compounds were tested against Estrogen receptor beta (Homo sapiens) (UniProt Q92731) (assay: qHTS assay to identify small molecule agonists of the estrogen receptor beta (ER-beta) signaling pathway (AID 1259377; active = well fitted activation curve with a large enough effect in the signal ratio in the repeat runs, not every such curve was filed as active; the % refers to the signal ratio)). Settings: ER-beta-UAS-bla HEK293T, beta-lactamase FRET ratio, 16 h; series mostly up to 92.4 µM; activation: at the top concentration.
Chain of Estrogen receptor beta (Homo sapiens) (Q92731 whole entry, looked up): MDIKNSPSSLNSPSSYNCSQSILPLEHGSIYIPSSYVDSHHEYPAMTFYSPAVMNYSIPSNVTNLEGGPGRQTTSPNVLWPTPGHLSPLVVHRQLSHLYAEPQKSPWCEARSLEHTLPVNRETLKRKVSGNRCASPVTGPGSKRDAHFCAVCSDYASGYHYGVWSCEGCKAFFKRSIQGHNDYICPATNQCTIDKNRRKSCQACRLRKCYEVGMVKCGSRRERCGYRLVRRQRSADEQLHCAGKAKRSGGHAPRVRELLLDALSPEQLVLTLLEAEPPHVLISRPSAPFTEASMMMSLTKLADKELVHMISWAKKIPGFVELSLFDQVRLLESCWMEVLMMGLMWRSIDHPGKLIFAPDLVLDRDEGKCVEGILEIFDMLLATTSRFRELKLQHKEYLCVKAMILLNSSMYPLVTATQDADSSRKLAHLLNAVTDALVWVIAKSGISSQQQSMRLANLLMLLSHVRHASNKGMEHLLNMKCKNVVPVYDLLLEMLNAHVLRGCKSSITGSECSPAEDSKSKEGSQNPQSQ
Procedure, shortened: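 Beta-lactamase reporter readout: fluorescence of LiveBLAzer B/G FRET substrate after 2 h at room temperature, following 16 h compound treatment of ER-beta-UAS-bla HEK293T cells at 37C in 2% charcoal-stripped FBS medium.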
% is set by controls: 0 for no effect and ±100 for the full control effect.

Row | SMILES | activation
1 | CCOC(=O)[C@H](CCc1ccccc1)N[C@@H](C)C(=O)N1C(=O)N(C)C[C@H]1C(=O)O | 5.39% [at 42.5 µM]
2 | O=C(O)c1ccc(Cl)cc1Cl | 5.66%
3 | N#Cc1ccc(C(=O)O)cc1 | 4.94%
4 | CCCCCCCCC1CCC(=O)O1 (centres undefined) | 0.418%
5 | CN1CCN(CC(=O)N2c3ccccc3C(=O)Nc3cccnc32)CC1 | 7.01% [at 8.39 µM]
6 | O=C(CS(=O)Cc1ccco1)NC/C=C\COc1cc(CN2CCCCC2)ccn1 (centres undefined) | 0.385% [at 42.5 µM]
7 | COc1cc(C(=S)N2CCOCC2)cc(OC)c1OC | 8.65% [at 42.5 µM]
8 | C=C1CC/C=C(\C)CC[C@@H]2[C@@H]1CC2(C)C | 1.03%
9 | CC1(C)S[C@@H]2[C@H](N=CN3CCCCCC3)C(=O)N2[C@H]1C(=O)O | 4.53% [at 42.5 µM]
10 | Nc1ncnc(Nc2ccccc2)n1 | 0.298% [at 42.5 µM]
11 | CCN1CCc2nc(N)oc2CC1 | 0.119% [at 42.5 µM]
12 | CN(C)c1ccc(C=O)cc1 | 4.05%
13 | CC(N)C(=O)OC(C)(C)Cc1ccc(Cl)cc1 (centres undefined) | 2.49% [at 42.5 µM]
14 | Cc1cc(Cl)c(C)cc1Cl | 8.97%

The compounds below were run against Estrogen receptor beta (Homo sapiens) (UniProt Q92731) (assay: qHTS assay to identify small molecule antagonists of the estrogen receptor beta (ER-beta) signaling pathway (AID 1259378; active = well fitted inhibition curve with a large enough effect in the signal ratio in the repeat runs, not every such curve was filed as active; the % refers to the signal ratio)). Settings: ER-beta-UAS-bla HEK293T, beta-lactamase FRET ratio, 16 h; series mostly up to 92.4 µM; activity, negative = inhibition: at the top concentration.
Procedure, shortened: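 Antagonist mode: compounds added to beta-lactamase reporter HEK293T ER-beta-UAS cells stimulated with E2 (1nM final), 16 hr at 37C. LiveBLAzer B/G FRET substrate, 2 hours room temperature, fluorescence read-out.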

Row | SMILES | activity, negative = inhibition
15 | NS(=O)(=O)c1ccc(NC(=O)CCC(=O)O)cc1 | 1.68% [at 42.5 µM]
16 | CCCCCCCCSCC | 15.5%
17 | CC(C)N(c1ccccc1)C(C)C | -0.397%
18 | CC(C)CC(=O)O | 3.16%
19 | C=C(C)C(=O)OCCOP(=O)(O)OCCOC(=O)C(=C)C | -0.333%
20 | CC(=O)NCCCCCC(=O)O | 2.09% [at 42.5 µM]
21 | COC(=O)CCCCCCCC(=O)OC | 16.2%
22 | CN(C)C(=O)CNC(=O)Cc1ccccc1 | 5.21% [at 42.5 µM]
23 | C[C@H](N)[C@H](O)c1cccc(O)c1 | -2.82% [at 42.5 µM]
24 | Cc1ccc2c(c1)OCC(=O)CO2 | -1.38%
25 | C[C@H](CCC(=O)O)[C@H]1CC[C@H]2[C@@H]3C(=O)C[C@@H]4CC(=O)CC[C@]4(C)[C@H]3CC(=O)[C@]12C | 2.26% [at 42.5 µM]
26 | Cc1ccc(C=O)cc1C | 13.5%
27 | CCCCCCCCOS(=O)(=O)O | 9.28%
28 | CC(=O)/C=C/C1C(C)=CCC(C)C1(C)C (centres undefined) | 0.251%
29 | CCCC(=O)C(C)=O | 20.2%
30 | O=C1CCCC(=O)O1 | -9.48%
31 | CCOC(=O)CC(=O)c1ccccc1 | 3.03%
32 | C[C@@H](O)[C@H]1C(=O)N2C(C(=O)O)=C(SCCN=CN)C[C@H]12 | 7.7% [at 42.5 µM]
33 | CC(C)OC(=O)CCCCC(=O)OC(C)C | 10.4%
34 | CNS(=O)(=O)CCc1ccc2[nH]cc(C3CCN(C)CC3)c2c1 | 5.23% [at 42.5 µM]
35 | CC(=C(CCOC(=O)C(C)C)SSC(CCOC(=O)C(C)C)=C(C)N(C=O)Cc1cnc(C)nc1N)N(C=O)Cc1cnc(C)nc1N | -14.3% [at 42.5 µM]
36 | O=S(=O)(O)c1ccc2cc(O)c(S(=O)(=O)O)cc2c1 | -0.969%
37 | CCCCCCCC/C=C\CCCCCCCC(=O)OCCCC | 0.587% [at 19 µM]
38 | CCOC(=O)[C@H](CCc1ccccc1)N[C@@H](C)C(=O)N1C(=O)N(C)C[C@H]1C(=O)O | 0.97% [at 42.5 µM]
39 | O=C(O)c1ccc(Cl)cc1Cl | 8.09%
40 | N#Cc1ccc(C(=O)O)cc1 | 8.44%
41 | CCCCCCCCC1CCC(=O)O1 (centres undefined) | 0.303%
42 | CN1CCN(CC(=O)N2c3ccccc3C(=O)Nc3cccnc32)CC1 | 0.518% [at 8.39 µM]
43 | O=C(CS(=O)Cc1ccco1)NC/C=C\COc1cc(CN2CCCCC2)ccn1 (centres undefined) | 21.8% [at 42.5 µM]
44 | COc1cc(C(=S)N2CCOCC2)cc(OC)c1OC | 3.26% [at 42.5 µM]

— PubChem BioAssay (Tox21)
